Experimental findings from PubChem BioAssay (Tox21) are described below.

A short description of test [1]: qHTS assay to identify small molecule agonists of H2AX (AID 1224845; active means well fitted activation curve with a large enough effect in the signal ratio in the repeat runs, not every such curve was filed as active; the % refers to the signal ratio; further: on the % scale 0 is the no-effect control and ±100 the full control effect). The procedure, abridged:
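Phospho-H2AX Ser139 measured by HTRF (ex 320 nm; em 665 and 620 nm) after 24 hr antibody incubation. Compounds, 15 concentrations, 0.76% DMSO, were applied to CHO-K1 cells for 3hr at 37C before lysis.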

Test [2] in a line: qHTS assay to identify small molecule agonists of the hypoxia (HIF-1) signaling pathway (AID 1224846; active means well fitted activation curve with a large enough effect in the signal ratio in the repeat runs, not every such curve was filed as active; the % refers to the signal ratio; further: on the % scale 0 is the no-effect control and ±100 the full control effect). The procedure, abridged:
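Cell line: CellSensor HRE-bla ME-180; 2,000 cells/well; 0.5% dialyzed FBS; 5 h preincubation; DMSO compound pin transfer; 17 h, 37C, 5% CO2; CCF4-AM added; bla FRET signal scored for activation.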

Test [3] can be described thus: qHTS assay to identify small molecule agonists of H2AX - cell viability counter screen (AID 1224847; calls by dose curve;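 further: wild-type CHO-K1 cells; top concentration of the series differs between compounds; on the % scale 0 is the no-effect control and ±100 the full control effect; nearly all actives have a fitted effect of over 30% in size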). The essentials: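 CHO-K1 wt, 1000 cells/well, o/n 37C; cpds 15 conc, 3 h 37C, 0.76% DMSO; CellTiter-Glo, 30 min RT, luminescence.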
Test [4] is described as follows: qHTS RealTime-Glo MT Cell Viability Assay in HepG2 cells - 24 hour (AID 1224867). Further: on the % scale 0 is the no-effect control and ±100 the full control effect; nearly all actives have a fitted effect of over 50% in size. The essentials:
(§1)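 Tox21 10K library screened in qHTS format on HepG2 cells carrying RealTime-Glo reagents. Compounds were added after a 5 h preincubation, and the luminescent signal from continuous culture was measured repeatedly during 40 h treatment.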

Test [5] in a line: qHTS RealTime-Glo MT Cell Viability Assay in HEK293 cells - 32 hour (AID 1224868). Further: nearly all actives have a fitted effect of over 50% in size. Further: potency means the concentration at half of the fitted maximal effect. The essentials: (§2)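 Luminescence generated by NanoLuc from substrate produced by living HEK293 cells served as the viability signal. Each value reflects the reading at its stated time point during continuous 40 h compound exposure at 37 C.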
The nature of test [6]: A CellTox Green Cytotoxicity Assay to monitor cytotoxicity in HEK293 cells - 0 hour (AID 1224869). Further: on the % scale 0 is the no-effect control and ±100 the full control effect; nearly all actives have a fitted effect of over 50% in size. The essentials:
(§3)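 Nonlytic real-time cytotoxicity: HEK293 + CellTox Green reagent plated, 5 h preincubation, pintool compound addition (23 nL in DMSO), 37 C for 40 h, fluorescence measured at successive time points.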

Test [7] is described as follows: qHTS RealTime-Glo MT Cell Viability Assay in HepG2 cells - 40 hour (AID 1224870). Further: on the % scale 0 is the no-effect control and ±100 the full control effect; nearly all actives have a fitted effect of over 50% in size. The procedure, abridged: (§4)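 Real-time viability: cells seeded at 600 per well together with NanoLuc and cell-permeant prosubstrate, compounds added after 5 h incubation. Luminescence tracked at 0, 8, 16, 24, 32 and 40 h of exposure.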
A short description of test [8]: A CellTox Green Cytotoxicity Assay to monitor cytotoxicity in HEK293 cells - 40 hour (AID 1224871). Further: on the % scale 0 is the no-effect control and ±100 the full control effect; nearly all actives have a fitted effect of over 45% in size. The essentials: as §3
A short description of test [9]: qHTS RealTime-Glo MT Cell Viability Assay in HEK293 cells - 40 hour (AID 1224874). Further: nearly all actives have a fitted effect of over 50% in size. Further: potency means the concentration at half of the fitted maximal effect. On max response: on the % scale 0 is the no-effect control and ±100 the full control effect. The settings on record: RealTime-Glo luminescence; max response: stronger effect = lower value. The procedure, abridged:
(§5)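 Cells were seeded together with NanoLuc luciferase and a prosubstrate that viable cells reduce to a luciferase substrate. After a 5 h incubation at 37 C/5% CO2, compounds were added and luminescence was measured repeatedly during 40 h of treatment.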

The nature of test [10]: A CellTox Green Cytotoxicity Assay to monitor cytotoxicity in HEK293 cells - 24 hour (AID 1224875). Further: on the % scale 0 is the no-effect control and ±100 the full control effect; nearly all actives have a fitted effect of over 45% in size. The essentials:
as §3

Test [11] can be described thus: A CellTox Green Cytotoxicity Assay to monitor cytotoxicity in HepG2 cells - 16 hour (AID 1224876). Further: on the % scale 0 is the no-effect control and ±100 the full control effect; nearly all actives have a fitted effect of over 45% in size. The essentials: (§6)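 Read-out is fluorescence of a cyanine dye excluded from live cells that stains DNA of dead HepG2 cells, with signal proportional to cytotoxicity. Plates were read at 0, 8, 16, 24, 32 and 40 h after compound addition.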
Test [12] in a line: qHTS RealTime-Glo MT Cell Viability Assay in HepG2 cells - 32 hour (AID 1224877). Further: on the % scale 0 is the no-effect control and ±100 the full control effect; nearly all actives have a fitted effect of over 55% in size. The procedure, abridged: as §1
The nature of test [13]: A CellTox Green Cytotoxicity Assay to monitor cytotoxicity in HepG2 cells - 24 hour (AID 1224878). Further: nearly all actives have a fitted effect of over 45% in size. Further: potency means the concentration at half of the fitted maximal effect. On Cytotoxicity: on the % scale 0 is the no-effect control and ±100 the full control effect. The essentials:
as §6

Test [14] can be described thus: A CellTox Green Cytotoxicity Assay to monitor cytotoxicity in HepG2 cells - 40 hour (AID 1224879). Further: nearly all actives have a fitted effect of over 40% in size. Further: potency means the concentration at half of the fitted maximal effect. The procedure, abridged:
as §6

A short description of test [15]: qHTS RealTime-Glo MT Cell Viability Assay in HEK293 cells - 0 hour (AID 1224880). The essentials: as §5
Test [16] can be described thus: A CellTox Green Cytotoxicity Assay to monitor cytotoxicity in HEK293 cells - 32 hour (AID 1224881). Further: on the % scale 0 is the no-effect control and ±100 the full control effect; nearly all actives have a fitted effect of over 40% in size. The essentials:
as §3

Test [17] in a line: qHTS RealTime-Glo MT Cell Viability Assay in HEK293 cells - 16 hour (AID 1224872). Further: nearly all actives have a fitted effect of over 50% in size. Further: potency means the concentration at half of the fitted maximal effect. The essentials:
as §2

Test [18] is described as follows: qHTS RealTime-Glo MT Cell Viability Assay in HepG2 cells - 8 hour (AID 1224873). Further: on the % scale 0 is the no-effect control and ±100 the full control effect; nearly all actives have a fitted effect of over 55% in size. The essentials: as §4
The nature of test [19]: qHTS assay to identify small molecule agonists of the estrogen related receptor (ERR) signaling pathway from Tox21 library (AID 1224849; calls by dose curve; further: on the % scale 0 is the no-effect control and ±100 the full control effect; nearly all actives have a fitted effect of over 15% in size). The settings on record: ERR reporter cell line, ONE-Glo luciferase, 18 h. The procedure, abridged: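 ERR cells, 6 h pre-incubation 37 C/5% CO2; cpd in DMSO pinned; 18 h 37 C; ONE-Glo added, 30 min RT; luminescence read. Agonist mode, qHTS.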

Test [20] is described as follows: qHTS assay to identify small molecule antagonists of the estrogen related receptor (ERR) signaling pathway from Tox21 library (AID 1224848). The procedure, abridged:
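Reading was by luminescence 30 min after ONE-Glo addition. Before that, ERR cells at 2,000 per well had rested 6 h at 37 C/5% CO2 and then received pin-tooled compounds in DMSO for 18 h at 37 C.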

Molecules are shown by their SMILES. Where “and” joins values, the source holds several entries; their conditions need not be identical. Equal entries are not always repeated. Records with an inconclusive call do not appear. Where a structure was tested more than once in an assay, its records may differ in their call. Calls of active or inactive are those of the source. Unless noted, the call rests on the fitted dose curve; in most records, active means well fitted curve in the direction sought with a large enough effect in the repeat runs; inconclusive means weak or mixed curves; inactive means no such curve, though single readings can be large; an effect the other way counts as inactive or inconclusive.

On to `Cc1ccccc1C=O`, for which the Potency result in test [1], in test [3], in test [4], in test [5], in test [6] and in test [7] was “inactive” throughout. Moreover, the Potency result in test [8], in [10], in test [11], in test [12], in test [13] and in test [14] was “inactive” throughout. Also, the Potency result in [15] and in test [16] was “inactive” in each case. Further, the molecule was called inactive in test [2]. Moreover, the max response in [9] was 5.78% (inactive) and -0.406% (inactive).

For the molecule `C=C(CC(=O)O)C(=O)O`, the Potency result in test [1], in test [3], in test [4], in [5], in [6] and in [7] was “inactive” throughout. Further, the Potency result in [8], in test [17], in test [18], in test [10], in test [11] and in [12] was “inactive” each time. Moreover, the Potency result in test [13], in test [14], in test [15] and in [16] was “inactive” each time. In addition, the max response in [9] is 2.09% (inactive) and -0.881% (inactive).

`O=c1n(CCCN2CCN(c3cccc(Cl)c3)CC2)nc2ccccn12`: the Potency entry in test [1], in test [3], in test [4], in [6], in [7] and in [8] was “inactive” throughout. For the same molecule, the Potency result in [10], in test [11], in test [12], in test [13], in [14] and in test [15] was “inactive” in each case. Further, the Potency result in [16] was “inactive”. Moreover, the activity change, positive = activation was -14.9% (inactive) in test [19] (at 42.5 µM (top of the series)) and -28.6% (inactive) in test [19] (at 92.4 µM (top of the series)). Moreover, the Potency is 13.8 µM (active) and 9.52 µM (active) in test [5]; 12.3 µM (active) and 9.52 µM (active) in test [17]; 13.8 µM (active) and 9.52 µM (active) in test [9].

For `CC(=O)c1nccs1`, the Potency entry in [1], in test [3], in test [4], in [5], in [6] and in test [7] was “inactive” each time. Moreover, the Potency entry in test [8], in [11], in test [12], in test [13], in test [14] and in test [15] was “inactive” throughout. In addition, in test [16], the Potency result is “inactive”. For the same molecule, the molecule was called inactive in [2]. Moreover, the max response in test [9] was 1.39% (inactive) and 3.29% (inactive).

Take `Nc1nc(N)c2nc(-c3ccccc3)c(N)nc2n1`: the Potency entry in test [3], in [4], in test [5], in test [6], in [7] and in test [8] was “inactive” in each case. The Potency result in test [17], in [18], in [10], in [11], in test [12] and in test [15] was “inactive” each time. The Potency entry in test [16] was “inactive”. Further, the Potency in [20] was 24.6 µM (active) and 21.7 µM (active); in test [9], 24.8 µM (active) and 19.5 µM (active); in [13] it was 54.9 µM (active) and inactive; in [14] it was 49.5 µM (active) and 49 µM (active). Also, the activity change, positive = activation in [19] (at 42.5 µM (top of the series)) is -33.8% (inactive); in test [19] (at 92.4 µM (top of the series)), -44.9% (inactive) and -45.9% (inactive). Moreover, the max response in test [9] was -27.6% (inactive).

On to `OC1CCCCC1`, for which the Potency result in test [1], in test [3], in [4], in [5], in test [6] and in test [7] was “inactive” in each case. Further, the Potency result in test [8], in test [18], in test [11], in test [12], in [13] and in [14] was “inactive” in each case. Also, the Potency result in test [15] and in [16] was “inactive” throughout. Further, the molecule was called inactive in test [2]. The max response in test [9] was 6.11% (inactive) and 1.84% (inactive).

Take `CCCCCCCCC(=O)O`: the Potency entry in [1], in [3], in test [4], in test [5], in [6] and in test [7] was “inactive” throughout. The Potency entry in test [8], in test [18], in [11], in [12], in test [13] and in test [14] was “inactive” in each case. Besides, the Potency entry in test [15] and in test [16] was “inactive” in each case. The molecule was classed as inactive in [2]. In [9], the max response is 1.64% (inactive) and 2.96% (inactive).

With `CC(C)=CCC/C(C)=C/C=O`, the Potency entry in test [1], in test [3], in [4], in test [5], in [6] and in [7] was “inactive” throughout. For the same molecule, the Potency result in test [8], in [18], in test [10], in test [11], in test [12] and in test [13] was “inactive” in each case. For the same molecule, the Potency entry in test [14], in test [15] and in [16] was “inactive” each time. In addition, the molecule was classed as inactive in test [2]. Also, the max response in test [9] was 4.59% (inactive) and 11.5% (inactive).

As to `CCn1cc(C(=O)O)c(=O)c2cc3c(cc21)OCO3`, the Potency entry in [1], in [3], in test [4], in test [5], in test [6] and in test [7] was “inactive” in each case. Moreover, the Potency entry in test [8], in test [17], in test [10], in test [11], in test [12] and in [13] was “inactive” throughout. Further, the Potency result in test [14], in test [15] and in test [16] was “inactive” each time. For the same molecule, the max response in test [9] was 10.2% (inactive) and 3.68% (inactive).

For `OCC(O)CS` (centres undefined), the Potency result in test [1], in test [3], in [4], in test [5], in [6] and in [7] was “inactive” each time. The Potency result in test [8], in [18], in test [10], in [11], in test [12] and in test [13] was “inactive” in each case. Besides, the Potency result in [14], in [15] and in test [16] was “inactive” each time. The molecule was called inactive in [2]. In addition, the max response in test [9] was 14.9% (inactive) and 3.08% (inactive).

On to `CCOC(=O)c1ccc(O)cc1`, for which the Potency entry in test [1], in [3], in test [4], in test [5], in [6] and in [7] was “inactive” throughout. The Potency result in test [8], in test [10], in [11], in [12], in [13] and in test [14] was “inactive” throughout. In addition, the Potency entry in test [15] and in test [16] was “inactive” in each case. Also, the call in test [2] was inactive. For the same molecule, the max response in test [9] is -23.5% (inactive) and -3.47% (inactive).
